Measurements as given in PubChem BioAssay (NCI).
Compounds without any hit were thinned out: in the full panel of roughly 83,000, 20% have a hit.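 Cell lines were cultured in 96-well plates, exposed to a single compound concentration, and assessed for percent growth 48 hours later.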

Assays:
Assay in all cases: NCI-60 one-dose screen, 48 h (100 = growth as untreated, 0 = no growth, -100 = all killed)
Details in all cases: 10 µM unless noted; active means growth percent below 10; inactive means the rest
NCI-H23 lung = test system: NCI-H23 lung
NCI-H226 lung = test system: NCI-H226 lung
NCI-H322M lung = test system: NCI-H322M lung
HOP-62 NSCLC = test system: HOP-62 NSCLC
NCI-H460 lung = test system: NCI-H460 lung
HOP-92 NSCLC = test system: HOP-92 NSCLC
NCI-H522 lung = test system: NCI-H522 lung
A549/ATCC NSCLC = test system: A549/ATCC NSCLC
786-0 renal = test system: 786-0 renal
COLO 205 colon = test system: COLO 205 colon
DU-145 prostate = test system: DU-145 prostate
K-562 leukemia = test system: K-562 leukemia
MALME-3M melanoma = test system: MALME-3M melanoma
MDA-MB-231 breast = test system: MDA-MB-231 breast
RXF 393 renal = test system: RXF 393 renal
SF-268 CNS = test system: SF-268 CNS
SF-295 CNS = test system: SF-295 CNS
SF-539 CNS = test system: SF-539 CNS
UACC-257 melanoma = test system: UACC-257 melanoma
M14 melanoma = test system: M14 melanoma

Measured: growth

CC1(C)CC(=O)CC2(C1)N=C(N)Nc1nc3ccccc3n12 (stereo not given)
inactive: NCI-H23 lung 101% | NCI-H226 lung 95.6% | NCI-H322M lung 117% | HOP-62 NSCLC 119% | NCI-H460 lung 111% | HOP-92 NSCLC 87.3% | NCI-H522 lung 69.6% | A549/ATCC NSCLC 97.9% | 786-0 renal 107% | COLO 205 colon 102% | DU-145 prostate 115% | K-562 leukemia 103% | MALME-3M melanoma 104% | MDA-MB-231 breast 96.5% | RXF 393 renal 104% | SF-268 CNS 107% | SF-295 CNS 108% | SF-539 CNS 105% | UACC-257 melanoma 106% | M14 melanoma 110%

O=C(N=c1oc2ccccc2cc1-c1cc2ccccc2[nH]1)c1ccc(Cl)cc1
inactive: NCI-H23 lung 29.4% | NCI-H226 lung 84.6% | NCI-H322M lung 53.5% | HOP-62 NSCLC 63.1% | NCI-H460 lung 77.2% | HOP-92 NSCLC 24% | NCI-H522 lung 14.2% | A549/ATCC NSCLC 51.3% | 786-0 renal 70.7% | COLO 205 colon 69.7% | DU-145 prostate 51.3% | K-562 leukemia 26.5% | MALME-3M melanoma 94.1% | MDA-MB-231 breast 51.2% | RXF 393 renal 59.9% | SF-268 CNS 35.5% | SF-295 CNS 60.3% | SF-539 CNS 52.8% | UACC-257 melanoma 98.7% | M14 melanoma 79.7%

N#Cc1c(-c2ccccn2)[nH]c(=S)[nH]c1=O
inactive: NCI-H23 lung 106% | NCI-H226 lung 103% | NCI-H322M lung 97% | HOP-62 NSCLC 99.9% | NCI-H460 lung 108% | HOP-92 NSCLC 93.6% | NCI-H522 lung 88.9% | A549/ATCC NSCLC 98% | 786-0 renal 92.2% | COLO 205 colon 110% | DU-145 prostate 105% | K-562 leukemia 97% | MALME-3M melanoma 108% | MDA-MB-231 breast 117% | RXF 393 renal 110% | SF-268 CNS 101% | SF-295 CNS 99.1% | SF-539 CNS 97.3% | UACC-257 melanoma 109% | M14 melanoma 97.6%

C[n+]1cccc(CC(=O)NO)c1
inactive: NCI-H23 lung 102% | NCI-H226 lung 89.3% | NCI-H322M lung 97.2% | HOP-62 NSCLC 92.7% | NCI-H460 lung 101% | HOP-92 NSCLC 82.5% | NCI-H522 lung 84.6% | A549/ATCC NSCLC 68.1% | 786-0 renal 106% | COLO 205 colon 97.7% | DU-145 prostate 109% | K-562 leukemia 94.4% | MALME-3M melanoma 104% | MDA-MB-231 breast 100% | RXF 393 renal 106% | SF-268 CNS 104% | SF-295 CNS 113% | SF-539 CNS 90.9% | UACC-257 melanoma 67.7% | M14 melanoma 99.2%

COc1ccc(NC(=O)CSc2nnc(-c3cc(-c4ccc(S(N)(=O)=O)cc4)nc4ccccc34)n2-c2ccccc2)cc1
inactive: NCI-H23 lung 102% | NCI-H226 lung 77.5% | NCI-H322M lung 93.8% | HOP-62 NSCLC 85.7% | NCI-H460 lung 91% | HOP-92 NSCLC 62.2% | NCI-H522 lung 78% | A549/ATCC NSCLC 90.9% | 786-0 renal 88.4% | COLO 205 colon 95.5% | DU-145 prostate 96.6% | K-562 leukemia 66.4% | MALME-3M melanoma 77.5% | MDA-MB-231 breast 72.8% | RXF 393 renal 81.9% | SF-268 CNS 68.6% | SF-295 CNS 94.5% | SF-539 CNS 78.4% | UACC-257 melanoma 103% | M14 melanoma 86.1%

CCCCCCCCCCCCCCCCCC1=NCCN1CCOC1=C(Cl)C(=O)c2ccccc2C1=O
inactive: NCI-H23 lung 79.4% | NCI-H226 lung 100% | NCI-H322M lung 80.5% | HOP-62 NSCLC 82.6% | NCI-H460 lung 98.3% | HOP-92 NSCLC 46.4% | NCI-H522 lung 13.8% | A549/ATCC NSCLC 95.3% | 786-0 renal 98.3% | COLO 205 colon 41.2% | DU-145 prostate 109% | K-562 leukemia 21.7% | MALME-3M melanoma 67.1% | MDA-MB-231 breast 55.9% | RXF 393 renal 102% | SF-268 CNS 91.2% | SF-295 CNS 108% | SF-539 CNS 104% | UACC-257 melanoma 72.3% | M14 melanoma 83.1%
